Bioassay records as filed in PubChem BioAssay.
Shown are actives, neighbours in structure and some others; about 2.9% of the full set was active somewhere.
TRPML1 inh: blocks the human TRPML1 channel | Q9GZU1 | TRPML1-inducible cells, Ca2+ dye fluorescence, FDSS; hits give low values; inhibition of EC80 agonist-evoked calcium signal | activity change, negative = inhibition, % (no concentration beside the values) | 390,000 tested, 0.02% active | AID 624415; in the data active = activity change below about -50%; inconclusive = between about -30% and that limit;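 note: stimulus is agonist 54-4 at its EC80 concentration; % is set by controls: 0 for no effect and ±100 for the full control effect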
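Tet-induced TRPML1-DL cells loaded with Ca8 no-wash calcium dye were read kinetically on FDSS. Compound addition was followed by EC80 agonist 54-4 (4 uM final); inhibition was read over 110 s.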
DRD3 antagonist: blocks the human D3 dopamine receptor | 360,000 tested, 2.5% active | D3R cells, DiscoveRx beta-arrestin luminescence, antagonist mode; hits give low values | max response, negative = inhibition, %; in the data active = max response below about -50%; inconclusive = no clear call, values can overlap the other calls; note: % is set by controls: 0 for no effect and ±100 for the full control effect
Target sequence (P35462 whole entry, looked up): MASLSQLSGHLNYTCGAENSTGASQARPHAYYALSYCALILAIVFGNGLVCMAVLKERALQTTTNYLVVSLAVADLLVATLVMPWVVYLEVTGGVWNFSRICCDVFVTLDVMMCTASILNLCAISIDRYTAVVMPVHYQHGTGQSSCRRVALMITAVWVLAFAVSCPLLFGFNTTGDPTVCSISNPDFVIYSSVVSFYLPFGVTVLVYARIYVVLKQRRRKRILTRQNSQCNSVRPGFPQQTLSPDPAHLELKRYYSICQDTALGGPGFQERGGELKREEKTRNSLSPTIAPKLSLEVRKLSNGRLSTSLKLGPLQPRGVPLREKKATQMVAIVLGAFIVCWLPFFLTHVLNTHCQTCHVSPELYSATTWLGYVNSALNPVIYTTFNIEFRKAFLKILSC
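Cells expressing the human receptor were seeded at 1500 cells/well, incubated overnight at 37 degrees C in 5% CO2, then exposed to library compounds with dopamine controls for 90 minutes at 37 degrees C before luminescent detection.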
TRPML1 agonist: agonists of human TRPML1 channel | Q9GZU1 | TRPML1-expressing cells, Ca2+ dye fluorescence, FDSS | 410,000 tested, 0.12% active | activation, % (concentration not given with the values); in the data active = activation above about 50%; inconclusive = mostly about 30% to 49%; note: 0% is about no effect
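Calcium fluorescence on an FDSS kinetic reader gave the read-out. Tet-induced TRPML1-DL cells were plated overnight, dye-loaded (Ca8 with quencher, 45-90 min, room temperature, dark), then read 110 s after compound addition, and again 110 s after 4uM final 54-4 (EC80).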
DRD3 agonist: agonists of human D3 dopamine receptor; D3R DiscoveRx beta-arrestin cells, luminescence, 90 min; max activation, %; 410,000 tested, 0.58% active; AID 652048; in the data active = max activation above about 30%; note: 0% is about no effect
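Agonist-mode cell screen: cells plated at 1500/well and incubated overnight at 37 °C, then exposed to library compounds for 90 min at 37 °C. Detection reagent was added for 30–60 min at room temperature, and luminescence was read.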
Active calls of the source: *; ? = inconclusive; . = no result shown.

SMILES	TRPML1 inh	DRD3 antagonist	TRPML1 agonist	DRD3 agonist
CN(C)c1cccc(-c2nnc(SCC(=O)NCc3ccco3)n2C)c1	.	.	-1	.
CC(=O)Nc1ccc(S(=O)(=O)Nc2cccc(-c3ccc(N4CCC(C)CC4)nn3)c2)cc1	14	.	2	-6
Nc1c(Cl)cc(C=O)cc1Cl	.	.	0	.
COc1ccc(NC(=O)/C(Cl)=C(/Cl)S(=O)Cc2ccccc2Cl)cn1 (stereo not given)	-5	-96*	2	-18
COc1ccccc1N1CCN(c2ccc3cc(S(=O)(=O)N4CCCCC4)ccc3n2)CC1	-19	-5	96*	-8
Cc1ccc2oc(=O)c3cc(C(=O)NCCCN4CCc5ccccc5C4)sc3c2c1	7	-55*	5	-13
Cc1sc2ncnc(N3CCC(C(=O)NNC(=O)COc4ccc(Cl)cc4)CC3)c2c1C	-8	49	1	6
CC(=NNC(=S)Nc1cccc(C)c1)c1ccccn1	-10	-20	1	-5
C=CCc1cc(C)ccc1OCC(O)CN1CCN(c2ccccc2)CC1 (stereo not given)	21	-24	1	75*
O=C(OC1CC2CC1[C@H]1CCCCN1C2=O)N1CCN(c2ccccc2)CC1 (stereo not given in full)	.	4	0	7
CCn1c(CN2CCCCC2)nc2cc(S(=O)(=O)N3CCCCC3)ccc21	8	-81*	0	-10
C=CCc1ccccc1OCC(O)CN1CCN(c2ccccc2OC)CC1 (stereo not given)	21	-139*	0	-12
O=C(C[n+]1cccc(CNC(=O)c2ccc(OC(F)F)cc2)c1)Nc1ccc(F)cc1	-10	-28	0	-12
COCCCN1CCN(C2Cc3ccccc3Sc3ccc(Cl)cc32)CC1 (stereo not given)	10	-97*	0	-17
N#Cc1cc2c(nc1SCc1ccccc1)CCCCC2	-5	5	1	0
OC[C@]1(O)OC[C@@H](O)[C@H](O)[C@@H]1O	.	.	.	2
Cc1ccc2nc(Nc3ccc4[nH]c(=O)[nH]c4c3)c(-n3nc(C)cc3C)nc2c1	13	30	2	69*
Cc1cc(N2CCCC2)nc2ccccc12	-16	-5	0	0
CCC1=Nc2cc(C(=O)NC3CCCC3)ccc2Sc2ccc(Br)cc21	37	.	1	0
CCN1CCN(c2cc(N3CCc4ccccc4C3)c(F)cc2[N+](=O)[O-])CC1	0	-79*	0	-29
CC(Nc1oc(-c2ccc(COc3ccccc3)o2)nc1C#N)c1ccccc1 (stereo not given)	16	.	1	-9
Cc1cccc(NC(=O)CSc2nc(-c3ccccc3)c(C#N)c(=O)[nH]2)c1C	26	-63*	0	-5
COc1ccc(S(=O)(=O)N(CCCN2CCOCC2)Cc2cccc3ccccc23)cc1	-5	-85*	1	-20
CN1CCN(C(=O)C2=C[C@@H](c3csc4ccccc34)C[C@@H](OCc3ccc(CO)cc3)O2)CC1	-22	-72*	0	-45
COc1ccccc1CCNC(=O)C(=O)NCC(c1ccco1)S(=O)(=O)c1ccc(F)cc1 (stereo not given)	21	.	2	1
SMILES	TRPML1 inh	DRD3 antagonist	TRPML1 agonist	DRD3 agonist
OC(COCc1ccccc1)CN1CCCC1 (stereo not given)	22	2	4	8
CN(CCOc1ccc(Br)cc1)CC(O)c1ccccc1 (stereo not given)	47	-18	1	-13
O=[N+]([O-])c1cc(S(=O)(=O)Nc2ccccc2)ccc1N1CCN(c2ccccc2)CC1	2	?	0	-7
C=CCN1CCN(C(=O)c2cc3c(s2)CCC(CC)C3)CC1 (stereo not given)	-4	-91*	2	-32
COc1cc(/C=C2\SC(=O)N(c3cccc(Cl)c3)C2=O)cc([N+](=O)[O-])c1O	9	-62*	1	-29
CN(C)S(=O)(=O)N1C(=O)c2ccccc2C1=O	10	2	0	1
COC(C[C@@H]1O[C@@H]1[C@@H](O)[C@H](C)OCc1ccccc1)OC	-7	0	-1	1
COc1ccc(F)cc1-c1cc(C(=O)NCc2cccc(C(F)(F)F)c2)[nH]n1	.	-24	-1	-5
Cc1cccc(NC(=O)CCN2CCN(c3ccccc3F)CC2)c1	9	.	0	39*
CC(=O)N1CCN(c2ccc(Nc3ncnc4c3oc3ccccc34)cc2)CC1	8	-64*	-1	16
COc1ccc(C(CNC(=O)c2cccc(NS(=O)(=O)c3ccc(C)c(F)c3)c2)N(C)C)cc1 (stereo not given)	-4	-59*	1	-23
CCC/C=C1/CCCOC(C(=O)NCC2CC2)(C(F)(F)F)C1 (stereo not given)	7	.	0	.
O=C(C1=C[C@H](c2csc3ccccc23)C[C@H](OCc2ccc(CO)cc2)O1)N1CCOCC1	1	20	0	2
O=C(Nc1ccc(Cl)cc1)N(CCCN1CCOCC1)Cc1cccs1	11	-10	0	-11
Cn1nnc2c(N3CCN(c4ccccc4F)CC3)ncnc21	-1	.	0	-3
Cc1ccc2nc(CO)[nH]c2c1	.	.	0	.
O=C(NCCN1CCCCC1)Nc1cccc(Cl)c1Cl	-5	?	1	-25
Cc1nc2scc(-c3ccc(C(C)(C)C)cc3)c2c(=O)n1N	22	55	2	31*
Cc1c(C(=O)Nc2cccc(C(F)(F)F)c2)oc2ccc(S(=O)(=O)N3CCC4(CC3)OCCO4)cc12	-26	.	0	12
O=C(c1ccco1)N1CCN(C2CCCC2)CC1	-9	-74*	0	-4
O=C(Cn1ncc(Cl)c(Cl)c1=O)c1ccc2c(c1)OCCO2	-17	-54*	2	-13
COc1ccc(C)c2sc(N(Cc3cccnc3)C(=O)C3CCCCC3)nc12	38	.	4	0
COc1ccc(CC(C)N2CCN(c3cccc(C(F)(F)F)c3)CC2)cc1OC (stereo not given)	-4	-88*	0	-23
CCN1CCN(C(=S)c2ccc(SC)cc2)CC1	3	-85*	1	-11
COc1cc(C(C)=O)ccc1OCC(O)CN1CCN(c2ccc(C)cc2C)CC1 (stereo not given)	7	-67*	0	-13
CCOc1ccccc1CNC(=O)c1cnc2sc(N(CC)CC)nn2c1=O	-14	.	0	0
CCN1CCCC(OC(=O)C(c2ccccc2)c2ccccc2)C1 (stereo not given)	26	-53*	0	-83
COCCCNC(=O)c1ccc(Cn2c(=O)c3cccn3c3cccnc32)cc1	2	.	1	-2
O=C(NC1CCN(Cc2ccccc2)C1)c1cccc(S(=O)(=O)N2CCOCC2)c1 (stereo not given)	-4	?	0	-29
